Experimental data as given in PubChem BioAssay (NCATS).
Records with an inconclusive call do not appear. Calls of active or inactive are those of the source. Calls come from the whole dose curve; as a rule, active = well fitted cell-killing curve with a large enough effect; inconclusive = small, poorly fitted or top-dose-only effect; inactive = flat fitted curve, though single readings scatter. Numbered stars: 1 amine (or outer) side, 2 acyl side, 3 side chain; on linkers, the order of the positions; unused ones are H or OH. Bridge positions count the residues as written; N and C are the ends. Square brackets hold non-standard residues; d marks the D form. Peptide text beside a SMILES is read from it. ξ: configuration not given here. Phe(3R-OH) = O=C([C@@H](N[*:1])[C@H](O[*:3])c1ccccc1)[*:2]; NMeTrp(4-OMe) = CN[C@@H](Cc1c[nH]c2cccc(OC)c12)C(=O)O; ξThr(3R)(O-yl) = C[C@@H](O[*:3])C(N[*:1])C(=O)[*:2]; NMeThr(3ξ) = CN[C@H](C(=O)O)C(C)O; NMeL = CN[C@@H](CC(C)C)C(=O)O; NMeV = CN[C@H](C(=O)O)C(C)C; ξIle = CC[C@H](C)C(N)C(=O)O; ξV = CC(C)C(N)C(=O)O

Test: Panc-1005 Cancer Cell Toxicity qHTS against the NCATS CANVASS Library (AID 1347349); note: nearly all actives have a fitted effect of over 60% in size
Conditions: Panc-1005 viability, CellTiter-Glo luminescence, 72 h; series mostly up to 38.3 µM; activity change, negative = cytotoxicity: at the top concentration
Excerpt: Natural products and their derivatives continue to be wellsprings of nascent therapeutic potential. However, many laboratories have limited resources for biological evaluation, leaving their previously isolated or synthesized compounds largely or completely untested. To address this issue, the Canvass library of natural products was assembled (https://tripod.nih.gov/canvass), in collaboration with academic and industry researchers, for quantitative high-throughput screening (qHTS) across a diverse set of cell-based and biochemical assays. The pure (>85% purity by liquid chromatography/mass spectrometry [LC/MS]) Canvass library of 346 natural products were submitted by 45 academic laboratories and companies around the world. We collected pure natural products to circumvent deconvolution and structure elucidation due to time and resource limitations. The library was formatted into 1536-well plates and evaluated in 50 qHTS (in an 11-pnt concentration series) bioassays with broad scope of disease-relevant mechanisms. The resulting data set from 50 different assays was then systematically analyzed to identify overall trends and specific natural products with interesting biological activities. Reported herein are the results of each individual qHTS and their corresponding assay protocol. National Center for Advancing Translational Sciences (NCATS), Rockville, MD National Institute of Health (NIH), Bethesda, Maryland
Cancer Cell Toxicity protocol for cell lines COV-362, OV-KATE, OV-SAHO, UWB1.289, UWB1.289-WTBRCA1, HEK-293, HPAF-II, Panc-1005, SW1088, or U-118MG. 1. In a 1536 well, white solid bottom tissue culture plates (Corning 7494), corresponding cells (COV-362, OV-KATE, OV-SAHO, UWB1.289, UWB1.289-WTBRCA1, HEK-293, HPAF-II, Panc-1005, SW1088, or U-118MG) were dispensed in each well at a final concentration of 1000 cells / well (6uL volume) using the Multidrop Combi (Thermo Fisher Scientific) dispenser. 2. The plates were incubated for 4 hours at 37 degrees C/5% CO2/95% Rh. 3. Compounds were pin transferred (~23nL volume) via Wako Pin-tool (Wako Automation, Richmond VA) equipped with a 1536 pin head. The assay plates were treated with compounds in an 11-pnt concentration series with a final concentration range of […] to 85uM. 4. Bortezomib was used as a single dose control (0.5mM column 4, rows 1 - 32) at a final concentration of 1.9uM and as a 16pnt titration (1mM; 1:2 dilution; 16-points; n = 2; column 3, rows 1 - 32) with final concentration range of 0.1nM - 3.8uM. 5. The assay plates were incubated for 72 hours at 37 degrees C/5% CO2/95% Rh. 6. 3uL CellTiter-Glo detection reagent was then added to the plates (columns 2 - 48, rows 1 - 32) and incubated at room temperature for additional 15min. 7. Luminescence signal was acquired via the ViewLux plate reader (PerkinElmer) using a clear filter, 2 second exposure and 2x binning settings.
% is set by controls: 0 for no effect and ±100 for the full control effect; potency is the fitted concentration of half-maximal effect.

| SMILES | activity change, negative = cytotoxicity | Potency |
| --- | --- | --- |
| CC1(C)C=Cc2c(ccc3c2OC[C@@H](c2ccc(O)cc2O)C3)O1 | -11.6% (inactive) | – |
| C/C=C/c1cc(OC)c2c(c1)[C@@H](C)[C@H](c1ccc(O)c(OC)c1)O2 | -9.53% (inactive) | – |
| O=C(O)Cc1c[nH]c2ccccc12 | 0% (inactive) | – |
| COC1C(O)C(OC(N)=O)C(Oc2ccc3c(O)c(NC(=O)c4ccc(O)c(CC=C(C)C)c4)c(=O)oc3c2C)OC1(C)C (stereo not given) | 0% (inactive) | – |
| CC(=O)O[C@H]1CC[C@@]2(C)C(CC[C@]3(C)C2CC=C2C4CC(C)(C)CC[C@]4(C)CC[C@]23C)C1(C)C (stereo not given in full) | -0.494% (inactive) | – |
| C=C1C(=O)O[C@H]2C[C@H](C)[C@@H]3CC(=O)C(C)=C3[C@H](O)[C@H]12 | – | 18.8 µM (active) |
| CNc1ccc(Cl)cc1C(=O)OC[C@]1(C)[C@H]2CC[C@]3(C)[C@@H](C[C@@H](OC)[C@H](C)[C@H]3C3=C(O)C(=O)OC3O)[C@]2(C)CC[C@H]1O (stereo not given in full) | -13.3% (inactive) | – |
| CC(O)/C=C/C1(O)C(C)(C)CC(O)CC1(C)O (stereo not given) | -4.73% (inactive) | – |
| C[C@@H](CCC[C@]1(C)C(=O)C=C[C@]23C[C@H]4C[C@H](O[C@@]4(C)C2)C31)C(=O)N[C@@H](CO)C(=O)O (stereo not given in full) | 0% (inactive) | – |
| OCc1ccc2ocnc2c1 | -1.34% (inactive) | – |
| O=C(O)[C@@]12COC3(O)C1CCN1CC[C@H]3[C@@H]1c1c2[nH]c2ccccc12 | -9.14% (inactive) | – |
| C[C@@H]1O[C@@H](Oc2c(-c3ccc(O)cc3)oc3cc(O)cc(O)c3c2=O)[C@H](O)[C@H](O)[C@H]1O | -2.52% (inactive) | – |
| CC12C[C@]3(O)O[C@@H](O1)[C@]1(COC(=O)c4ccccc4)[C@@H]3CC21OC1OC(CO)C(O)C(O)C1O (stereo not given in full) | 4.51% (inactive) | – |
| CCCCCC[C@H](CCCCC[C@@H](O)C(N)=O)OC(=O)[C@@H]1CC=CN1C(=O)c1ccccc1O | -23% (inactive) | – |
| CCC[C@@H](C)/C=C(\C)[C@H](O)[C@H](C)/C=C/CC[C@@H](O)[C@H](C)[C@H](O)[C@H](C)[C@H](O)[C@H](C)[C@H]1O[C@H]([C@H](C)C(=O)O)CC[C@@H]1C | – | 4.21 µM (active) |
| C/C1=C/[C@@H](C)[C@H](O)C/C=C/CC/C=C/C(=O)O[C@@H]1[C@H](C)C(=O)/C=C/CC1CC(=O)NC(=O)C1 | – | 11.9 µM (active) |
| CC1=CC2=C[C@H](C)C[C@@]23OC(=C(C)C3=O)CC(C)(C)/C=C/C1=O | – | 0.943 µM (active) |
| C1=C2CCCN[C@@H]2[C@@H]2CCN3CCCC[C@@H]3[C@H](C1)C2 | 1.31% (inactive) | – |
| C=C1[C@H]2CC[C@@]3(C=CC(=O)[C@@](C)(CCC(=O)Nc4c(O)ccc(C(=O)O)c4O)C3C2)[C@H]1O (stereo not given in full) | -10.9% (inactive) | – |
| CO[C@H]1/C=C/CC[C@@H](S[C@@H]2O[C@H](CO)[C@@H](O)[C@H](O)[C@H]2O)CC(=O)O[C@@H](/C(C)=C/[C@H](C)C(=O)CCCC2CC(=O)NC(=O)C2)[C@@H](C)[C@@H]1O | – | 4.21 µM (active) |

| SMILES | activity change, negative = cytotoxicity | Potency |
| --- | --- | --- |
| C=C1/C=C\C(CCC)=C\c2csc(n2)C(C)NC(=O)C[C@@]2(CC(=O)O)CCC(=C)[C@H](C1)S2 (stereo not given in full) | -0.24% (inactive) | – |
| CO[C@@H]1[C@H](O)[C@@H](C)O[C@@H](OC[C@H]2/C=C/C=C/C(=O)C(C)C[C@H](C)C(O[C@@H]3O[C@H](C)CC4(OC(=O)O[C@@H]4C)C3O)[C@@H](C)/C=C/C(=O)OC2C)[C@@H]1OC (stereo not given in full) | 9.54% (inactive) | – |
| C[C@@H]1C(=O)[C@]23CC[C@H]1C[C@]21O[C@H]2C(C)(C)C=CC(=O)[C@@]23COC1=O | -9.16% (inactive) | – |
| C/C=C/C(=O)[C@@H](C)C1=CC(=O)C2=C(O[C@@]34CC[C@H](O)C(C)(C)[C@@H]3CC[C@H](C)[C@@]4(C)C2)C1=O | – | 4.21 µM (active) |
| COc1ccc2oc3c(OC)c(OC)c(OC)c(OC)c3c(=O)c2c1 | -8.03% [at 7.64 µM] (inactive) | – |
| O=c1cc(-c2ccc(O)cc2)oc2c([C@@H]3OC(CO)[C@H](O)[C@@H](O)[C@H]3O)c(O)cc(O)c12 (stereo not given in full) | 4% (inactive) | – |
| O=C1C[C@@H](c2ccc(O)c(-c3c(O)cc(O)c4c3O[C@H](c3ccc(O)cc3)CC4=O)c2)Oc2cc(O)cc(O)c21 | -12.6% [at 22.9 µM] (inactive) | – |
| C=C(C)[C@@H]1CC[C@]2(C)CC[C@]3(C)[C@H](CC[C@@H]4[C@@]5(C)CC[C@H](O)C(C)(C)[C@@H]5CC[C@]43C)[C@@H]12 | – | inactive |
| CC(=O)NC[C@@H]1O[C@H](CC/C=C(C)/C(C)=C/C=O)[C@H](C)C[C@H]1O | -8.19% (inactive) | – |
| CO[C@@H]1[C@H](O)[C@@H](C)O[C@@H](OC[C@@H]2C(C)OC(=O)/C=C/[C@H](C)C(O[C@@H]3O[C@H](C)CC4(OC(=O)O[C@@H]4C)C3O)[C@@H](C)CC(C)C(=O)CC[C@H]3OC23)[C@@H]1OC (stereo not given in full) | 2.97% (inactive) | – |
| C=CC(C)(C)C(=O)[C@@H](C)[C@@H]1CC[C@](C)(C=C)O1 | 1.36% (inactive) | – |
| C[C@@H]1O[C@@H](O[C@@H]2[C@@H](O)[C@H](O[C@@H]3[C@@H](O)[C@@H](O)C(O[C@H]4[C@H](OC(=O)[C@]56CCC(C)(C)C[C@H]5C5=CCC7[C@@]8(C)C[C@H](O)[C@H](O[C@@H]9C[C@H](CO)[C@@H](O)[C@H](O)[C@H]9O)[C@@](C)(CO)C8[C@H](O)C[C@@]7(C)[C@]5(C)CC6)OC[C@H](O)[C@@H]4O)O[C@H]3C)OC[C@H]2O)[C@H](O)[C@H](O)[C@H]1O (stereo not given in full) | 9.03% [at 22.9 µM] (inactive) | – |
| CN1CCc2cc3c(c4c2[C@H]1[C@@H](O)c1ccccc1-4)OCO3 | – | 16.8 µM (active) |
| Cc1cc(O)cc2oc(C[C@H](C)O)cc(=O)c12 | -9.4% (inactive) | – |
| CN1CC[C@]2(c3cccc4c3N[C@@H]3N(C)CC[C@]43[C@@]34CCN(C)[C@@H]3Nc3c([C@]56CCN(C)[C@H]5Nc5ccccc56)cccc34)c3ccccc3N[C@H]12 | – | 6.68 µM (active) |
| C=C[C@]1(C)CC[C@@H]([C@H](C)C(=O)/C=C/C(C)C)O1 | -8.94% (inactive) | – |
| C=CC(=C)CC[C@]1(C)[C@H]2C[C@H](OC(=O)C(C)CC)C=C3[C@H](OC(C)=O)O[C@H](OC(C)=O)[C@@]32[C@H](OC)C[C@@H]1C (stereo not given in full) | – | 2.17 µM (active) |
| C[C@]12CC[C@]3(C1)[C@H](CC2=O)CC(OC(=O)c1ccccc1)[C@H]1[C@@](CO)(C(=O)O)CCC[C@@]13C (stereo not given in full) | -5.44% (inactive) | – |
| O=C(O)CC1OCc2c(O)cccc21 (stereo not given) | 1.76% (inactive) | – |
| CC[C@H](C)C(NC(=O)[C@@H](NC)C(C)C)C(=O)NC1C(=O)N(C)[C@@H](C(C)O)C(=O)N[C@@H](C(C)C)C(=O)N(C)[C@@H](CC(C)C)C(=O)NC(C(C)C)C(=O)N(C)[C@@H](C(C)C)C(=O)N(C)[C@@H](Cc2c[nH]c3cccc(OC)c23)C(=O)N[C@@H](C(C)C)C(=O)N[C@@H]([C@H](O)c2ccccc2)C(=O)N[C@@H](C(C)C)C(=O)O[C@@H]1C (stereo partly drawn) (H-[NMeV][ξIle][ξThr(3R)(O-yl)][NMeThr(3ξ)]V[NMeL][ξV][NMeV][NMeTrp(4-OMe)]V[Phe(3R-OH)]V; ester 3-C) | -15.9% (inactive) | – |
